LASV entry inh: qHTS for Inhibitors of binding or entry into cells for Lassa Virus | 300,000 compounds, 1.2% hits | Lassa virus pseudotype entry inhibition, cell reporter | Potency, µM (top dose mostly 37.9 µM), without a hit: at the top dose activity change, negative = inhibition, most hits filed as inhibitors; calls by dose curve; tested in HEK293 cells; note: potency is the fitted concentration of half-maximal effect; nearly all actives have a fitted effect of over 50% in size
HCMV antiviral: qHTS Assay for inhibitors of the human cytomegalovirus (HCMV) | HFF cells, HCMV-luciferase reporter, 72 h; hits give low values | activity change, negative = inhibition, % at 57.5 µM | 410,000 compounds, 4.5% hits | AID 1259415, 2018; in the data active = activity change below about -60%; inconclusive = no clear call, values can overlap the other calls; inactive = above about -39%
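Human foreskin fibroblasts infected with luciferase-reporter HCMV at MOI 1 PFU/cell, compounds at two doses. Luciferase measured 72 h post infection; normalized to buffer-only basal and Salinomycin (10uM) controls.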
FMDV antiviral: High Throughput Screening for Foot and Mouth Disease Virus Antivirals. FMDV antiviral cell-based qHTS. Potency, µM (titrated, usually from 57.9 µM), for the others: at the top dose activity change, negative = inhibition, most hits filed as inhibitors. 410,000 compounds, 1.2% hits; calls by dose curve; tested in HEK293T cells; note: read-out not given here; potency is the fitted concentration of half-maximal effect; nearly all actives have a fitted effect of over 45% in size
Marburg entry inh: qHTS for inhibitors of binding or entry into cells for Marburg Virus. Marburg virus pseudotyped entry inhibition, cell reporter. Potency, µM (series often up to 37.8 µM), without a hit: at the top dose activity change, negative = inhibition, hits mostly inhibitors. 300,000 compounds, 1.8% hits; calls by dose curve; tested in HEK293 cells; note: potency is the fitted concentration of half-maximal effect
An asterisk follows results filed as active; ? = inconclusive; · = no result shown; + = active, no number; ! = a repeat was not active; [ ] = dose if it differs, or a comment. Compounds with a hit are over-represented: about 6.2% of the library has one in this group of screens. % is set by controls: 0 for no effect and ±100 for the full control effect.

SMILES	LASV entry inh	HCMV antiviral	FMDV antiviral	Marburg entry inh
CN(C)Cc1nc2ccccc2c(=O)n1Cc1nc(-c2cc3ccccc3o2)cs1	-2%	7	-28%	11µM*
Nc1ccc(N=Nc2ccccc2O)c(N)c1	-5%	79	37%	14%
O=C(NCCc1ccc(Cl)cc1)c1ccc2nc(Cc3ccccc3)oc2c1	?	-9	-16%	·
Cc1cccc(NCC(=O)N/N=C\c2cccc(Oc3ccccc3)c2)c1	?	-67*	?	?
CN1C(=O)c2ccc(NC(=O)C3CC3)cc2C1=O	·	17	-10%	·
Cc1onc(-c2ccccc2Cl)c1C(=O)Nc1nn[nH]n1	0%	11	·	26%
Nc1ccc2ccc(N)cc2c1	·	-65*	·	·
COC(=O)[C@@H]1CCCN1Cc1ccc2c(c1)CN(Cc1ccccc1C)CCO2	·	·	-10%	·
Cc1ccc[n+](CC(=O)Nc2cc(C(F)(F)F)ccc2Cl)c1	5%	-22	·	6%
Cc1ccc(-n2nnnc2SCc2nnc(-c3ccccc3Br)o2)c(C)c1	?	-64*	·	?
Cc1cc(C=O)c(C)n1C1CCCCC1	-12%	-28	-3%	?
Cc1ccc(C(=O)Nc2ccc(F)c(S(=O)(=O)N3CCOCC3)c2)s1	·	-3	?	·
Clc1ccc(CN2C3=NCCCN3c3ccccc32)cc1Cl	?	-84*	-24%	?
CC(=O)NC(c1ccc(C(C)C)cc1)c1ccc2cccnc2c1O (configuration not stated)	?	-99*	-24%	?
Cc1cccc(NC(=O)c2ccccc2SCc2ccc(F)cc2)n1	-2%	?	-14%	-15%
Cc1ccc(C)c(CN2CCC(CNC(=O)Nc3ccc(Cl)cc3)CC2)c1	-6%[46.1 µM]	-23	5%	?
CCc1ccc2[nH]c3nc(N/N=C/c4ccc(O)cc4O)nnc3c2c1	?	-76*	-18%	3.5µM*
CCn1c(C(C)NC(C)=O)nc2ccccc21 (configuration not stated)	·	43	0%	·
CCCNCC(=O)Nc1cccc(S(=O)(=O)NC2=NCCCCC2)c1	14%	0	-13%	3%
CCCCOc1cccc(-c2nnc(NC(=O)CSc3ccc(C)cc3)s2)c1	0.32µM*	-86*	-11%	2%
N#Cc1nc(-c2cccc(Cl)c2)oc1N1CCC(C(N)=O)CC1	?	-17	-5%	?
Cc1ccccc1-c1cc(C(=O)Nc2sc(C(=O)OC(C)C)c(C)c2C#N)c2ccccc2n1	?	-101*	?	12µM*
CCn1nc(C)cc1C(=O)Sc1cccc(Br)c1	-26%	-107*	?	8%[46.1 µM]
COc1cccc(-c2cc(C(=O)Nn3cnnc3)c3ccccc3n2)c1	?	55	·	-26%
CC1(C(=O)NS(=O)(=O)Cc2ccccc2)CCN1C(=O)Cc1ccccc1Cl (configuration not stated)	·	-62*	-21%	·
SMILES	LASV entry inh	HCMV antiviral	FMDV antiviral	Marburg entry inh
Cc1ccc(N2C(=O)c3cccc4c(N)ccc(c34)C2=O)c2cccnc12	·	+	-17%	·
COc1ccc(C(=O)NCCS(=O)(=O)NCc2ccc(F)cc2)cc1	-21%	-9	8%	2%[46.1 µM]
Cc1ccc(NC(=O)Cn2c(-c3ccc(F)cc3)cnc2SCC(=O)Nc2c(C)cccc2C)cc1	?	-78*	-20%	?
COc1ccc(CCNC(=O)c2ccc(N3CCCC3=O)cc2)cc1OC	-1%	22	-9%	8%
CCCSc1nnc(NC(=O)Nc2ccc(F)cc2)s1	?	-104*	-25%	?
CCCCn1c(SCC(=O)N(CC)C2CCS(=O)(=O)C2)nc2cc(S(N)(=O)=O)ccc21 (configuration not stated)	13%	?	12%	5%[46.1 µM]
CC(=O)Nc1ccc(S(=O)(=O)Oc2ccc(N3C(=O)C4CCCCC4C3=O)cc2)cc1 (configuration not stated)	-2%	-39	?	-1%
Oc1c(Cl)cc(Cl)cc1/C=N/Nc1ncc(Br)cn1	?	-94*	-15%	?
CC(OC(=O)CCN=C1NS(=O)(=O)c2ccccc21)C(=O)N(C)C1CCCCC1 (configuration not stated)	-15%[46.1 µM]	-20	-7%	-1%
Cn1nnnc1Sc1ncnc2scc(-c3ccsc3)c12	·	-97*	16µM*	·
COc1ccccc1NC(=O)Cn1nnc(C(=O)NCc2ccc3c(c2)OCO3)c1N	-3%[46.1 µM]	-69*!	-15%	15%[46.1 µM]
Cc1ccc(-c2csc(NC(=O)COC(=O)c3cccc(S(=O)(=O)N4CCOCC4)c3)n2)cc1	-24%	104	-6%	?
COc1ccc(-c2cc(=O)oc3cc(OCC(=O)NCCN4CCOCC4)ccc23)cc1	·	7	-17%	·
COc1ccc(-c2cc(C(F)(F)F)nc(N3CCN(C)CC3)n2)cc1OC	-27%	14	?	12µM*

Screens (PubChem BioAssay)
